Only some compounds are listed: those with a hit (about 12% of all), similar ones and a draw of the others.
Lmaj promast = inhibitors of Leishmania major promastigote growth. AID 1063. Leishmania major promastigotes, resazurin fluorescence viability. 200,000 compounds, 9% hits. inhibition, % at 10 µM; in the data active = inhibition above about 50%;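 also: promastigotes grown with compound for 44 hours at 28 °C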
Insulin prom inh = TRM-6 insulin promoter activity inhibition; TRM-6 cells (human fetal islet line), insulin promoter-eGFP reporter, imaging; reporter expression induced with tamoxifen; inhibition, % at 2 µM; 130,000 compounds, 0.9% hits; AID 1273;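 active = inhibition above the mean plus 3 SD, with well images judged a real hit on visual review, cut at about 60% in these data, passing the limit was not always enough; inconclusive = inhibition over the cutoff but images rejected on review; inactive = inhibition not above the cutoff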
ROMK mod = modulators of human ROMK potassium channel; P48048; Tet-inducible ROMK, thallium flux fluorescence; actives lie on both sides; B-score at 10 µM; 130,000 compounds, 2% hits;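 active = signal ratio slope over the read window, or its plate-corrected B-score, at least 3 SD from the plate mean, either direction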;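 also: B-score of the F/F0 ratio slope over 7 to 12 s after thallium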
Ins promoter up = MIN6 insulin promoter up-regulation; 190,000 compounds, 0.3% hits; z-score at 5 µM; AID 1625; MIN6 insulin promoter-GFP reporter, high-content imaging; stronger effect = higher value;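 active = z-score above 3 at 5 µM with at least 500 cells counted in the well; inconclusive = wells under 500 cells, flagged as cytotoxic or low count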
WT yeast gro inh = growth inhibition of WT yeast, mitochondrial fusion screen; mitochondrial fusion phenotypic screen, WT strain; AID 1362; inhibition, % at 10 µM; 190,000 compounds, 2.1% hits; in the data active = inhibition above about 58%; tested in S. cerevisiae
KCC2 mod = KCC2 (human) Cl- transport modulation; KCC2 cells, thallium flux FluoZin-2 fluorescence; B-score of Tl+ flux slope (higher = more flux/activation; lower = inhibition) at 10 µM; Q9H2X9; 190,000 compounds, 2.2% hits;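 active = thallium flux slope and its plate-corrected score both differing from the plate sample mean at a set confidence after two filtering rounds, in either direction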;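 also: slope of fluorescence scaled to starting intensity during 10 to 20 s after thallium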
KCC2 sec1 = confirmation of human KCC2 transport modulators; shares compounds with KCC2 mod; HEK293-KCC2, thallium flux, FluoZin2 fluorescence; stronger effect = higher value; AID 1713; 3,700 compounds, 15% hits; normalised thallium flux (F/F0 slope) at 10 µM;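 active = thallium flux slope above the same plate's solvent-only control mean plus 3 SD; inconclusive = the two replicate wells disagree; inactive = no significant difference from solvent-only control wells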
KCC2 bumet counter = thallium flux persisting under bumetanide in KCC2 cells, counter-screen secondary assay; 3,700 compounds, 49% hits; normalized thallium flux at 10 µM; shares compounds with KCC2 mod; HEK293-KCC2 + bumetanide/ouabain, thallium flux FluoZin2; stronger effect = higher value;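 active = thallium entry rate above the same plate's blocked-transporter control wells by more than 3 SD; inconclusive = the two repeat wells disagree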;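 also: raw slope of fluorescence over initial fluorescence between 10 and 20 s after thallium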
KCC2 sec2 = KCC2 (human) modulation, second secondary assay; 3,700 compounds, 23% hits; normalized thallium flux at 10 µM; HEK293-KCC2, thallium flux FluoZin2 fluorescence; actives lie on both sides; F/F0 rise rate, 10–20 s post-thallium; shares compounds with KCC2 mod;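 active = thallium flux slope more than 3 SD above or below the plate's solvent-only control mean, mostly below; inconclusive = the two repeat wells disagreed; inactive = no significant shift from solvent-only controls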
HEK counter1 = counter-screen for KCC2 modulators: effect in parental HEK293 cells; shares compounds with KCC2 mod; thallium flux FluoZin2, ouabain; baseline-ratio fluorescence slope, 10–20 s after thallium; thallium flux rate (normalised fluorescence) at 10 µM; 3,700 compounds, 46% hits;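 active = thallium flux rate significantly above the same plate's solvent-only control wells, beyond their mean plus 3 SD; inconclusive = the two replicate wells gave conflicting results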
KCC2 retest ouab = confirmation of human KCC2 modulators with ouabain; shares compounds with KCC2 mod; HEK293-KCC2, thallium flux FluoZin2 fluorescence; bidirectional: low = inhibitor, high = activator; raw Tl+ flux slope (below DMSO = inhibition, above = activation) at 10 µM; 3,700 compounds, 48% hits;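 active = thallium flux slope beyond 3 SD from same-plate DMSO control mean in most replicates, usually higher, sometimes lower; inconclusive = repeat tests gave conflicting results; inactive = no significant difference from controls in most replicates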;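 also: slope of initial-normalized fluorescence between seconds 10 and 20 after thallium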
HEK293 Tl flux2 = parental HEK flux effect, counter-screen 2 | shares compounds with KCC2 mod | HEK293 parental, thallium flux FluoZin-2 fluorescence slope | thallium flux slope at 10 µM | 3,700 compounds, 33% hits | AID 1718;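 active = thallium flux slope above the same plate's solvent-control mean plus 3 SD in both duplicate wells; inconclusive = duplicate wells that disagreed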;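 also: run without ouabain in cells lacking the KCC2 cotransporter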
Each line names hits and unclear results; the compound was inactive in the other large screens (follow-up assays come after a bar, where shown).

O=C(O)c1ccccc1C(=O)Nc1ccc(Oc2ccc3ccccc3c2)cc1	none (no result: Insulin prom inh, Ins promoter up)
O=C(CCC(=O)N1CCCC1)Nc1nnc(C(F)(F)F)s1	none (no result: KCC2 mod)
Cc1cccc(N=C2NN=C(c3ccccc3F)CS2)c1C	KCC2 mod 11 | KCC2 sec1 inactive | KCC2 bumet counter 0.013 | KCC2 sec2 inactive | HEK counter1 0.018 | KCC2 retest ouab 0.026 | HEK293 Tl flux2 inconclusive
O=C(/C=C/c1ccc2c(c1)OCO2)NCCCN1CCOCC1	none
Cc1ccc2c(c1)nc(-n1nc(C)cc1C)c1nnnn12	none (no result: ROMK mod)
O=CN1CCN(C(=O)c2ccccc2Cl)CC1	none (no result: Ins promoter up)
Cc1ccc2nc(NC(=O)Cn3cc4c(n3)CCCCC4)sc2c1	KCC2 mod -2.9 (no result: Insulin prom inh, ROMK mod) | KCC2 sec1 inactive | KCC2 bumet counter inconclusive | KCC2 sec2 inactive | HEK counter1 inconclusive | KCC2 retest ouab inactive | HEK293 Tl flux2 inactive
C=CCn1c(SCC(=O)Nc2cccc3ccccc23)nnc1-c1cnccn1	KCC2 mod -3 (no result: ROMK mod) | KCC2 sec1 inactive | KCC2 bumet counter inconclusive | KCC2 sec2 inactive | HEK counter1 inactive | KCC2 retest ouab inactive | HEK293 Tl flux2 inactive
CCNC(=O)CN(c1ccc(OC)c(OC)c1)S(=O)(=O)c1ccccc1	none
CS/C(=C\[N+](=O)[O-])Nc1ccc(OC(F)(F)F)cc1	KCC2 mod -4.2 | KCC2 sec1 inactive | KCC2 bumet counter inconclusive | KCC2 sec2 0.025 | HEK counter1 inconclusive | KCC2 retest ouab 0.014 | HEK293 Tl flux2 inactive
O=C(O)c1ccc(-c2nc3ccccc3[nH]2)cc1	none (no result: Insulin prom inh, ROMK mod)
Cc1[nH]n(-c2ccccc2)c(=O)c1C(=O)c1ccc(Cl)cc1	KCC2 mod 11 (no result: Lmaj promast, Insulin prom inh, ROMK mod, WT yeast gro inh) | KCC2 sec1 inactive | KCC2 bumet counter 0.021 | KCC2 sec2 0.04 | HEK counter1 0.022 | KCC2 retest ouab 0.03 | HEK293 Tl flux2 0.024
Cc1onc(-c2ccccc2Cl)c1C(=O)NCc1ccccn1	none (no result: Insulin prom inh)
Fc1ccc(NC(=S)Nc2ccc(Cl)cc2Cl)cc1	KCC2 mod 4.5 | KCC2 sec1 inactive | KCC2 bumet counter 0.042 | KCC2 sec2 inactive | HEK counter1 0.016 | KCC2 retest ouab inconclusive | HEK293 Tl flux2 0.013
COc1cccc(C2NC(=O)NC(C)=C2C(=O)Nc2ccc(C)cc2)c1OC (stereo not drawn)	none (no result: Insulin prom inh)
Cc1ccc(S(=O)(=O)NCC(=O)OCC(=O)N(Cc2ccccc2)C(C)(C)C)cc1	none
S=C(NCCN1CCOCC1)N/N=C/c1ccccc1	none
Cc1scc(-c2n[nH]c(=S)n2C(C)c2ccccc2)c1C (stereo not drawn)	KCC2 mod 7.73 (no result: ROMK mod) | KCC2 sec1 inactive | KCC2 bumet counter 0.0403 | KCC2 sec2 inactive | HEK counter1 0.0112 | KCC2 retest ouab inconclusive | HEK293 Tl flux2 inconclusive
Cc1cc2cc(CNC(=O)c3ccc4c(c3)OCO4)ccc2[nH]1	none (no result: ROMK mod, WT yeast gro inh)
CN(C)c1ccc(/C=C/C(=O)c2c(O)c3ccccc3oc2=O)cc1	none (no result: Lmaj promast, Insulin prom inh, ROMK mod, Ins promoter up, WT yeast gro inh)

Screens from PubChem BioAssay.
